From PubChem
VDR inh = inhibitors of human vitamin D receptor. P11473. actives 0.93% (n = 400,000). Potency, µM, for inactives: max response, negative = inhibition, hits mostly inhibitors. VDR-SRC2-3 peptide fluorescence polarization, 2 h; also: potency is read from the fitted curve at half-maximal effect; % is scaled to controls: 0 for no effect and ±100 for the full control effect
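Measured by FP: displacement of SRC2-3 coactivator peptide from VDR by library compounds, following a two-hour ambient incubation.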
PLK1 PBD block = inhibitors of human PLK1 polo-box domain binding | P53350 | Plk1 PBD binding of FITC phosphopeptide, fluorescence polarization | Potency, µM, without a hit: max response, negative = inhibition, hits mostly inhibitors | actives 2.8% (n = 360,000) | AID 720504; also: potency is read from the fitted curve at half-maximal effect; series mostly up to about 57 µM; % is scaled to controls: 0 for no effect and ±100 for the full control effect; nearly all actives have a fitted effect of over 65% in size
TCR act = T cell receptor activation | Potency, µM (top dose mostly 9.22 µM), for inactives: at the top dose activation of IL-2 secretion, most hits filed as activators | 330,000 tested, under 10 active | primary human leukocytes, anti-CD3, IL-2 HTRF, 48 h | AID 504894; also: % of control where 0% means no effect
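Compounds are tested in HTS on primary human leukocytes co-incubated with a-CD3 beads for 48 hr. IL-2 output is measured by time-resolved FRET.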
FEN1 inhibitor = inhibitors of human flap endonuclease 1 | P39748 | Recombinant FEN1 flap cleavage, fluorescence, 15 min | Potency, µM (titrated, usually from 114 µM), inactives show at the highest dose activity change, negative = inhibition, actives largely listed as inhibitors | actives 0.35% (n = 390,000); also: potency is read from the fitted curve at half-maximal effect; % is scaled to controls: 0 for no effect and ±100 for the full control effect; nearly all actives have a fitted effect of over 65% in size
Target sequence (P39748 whole entry, looked up): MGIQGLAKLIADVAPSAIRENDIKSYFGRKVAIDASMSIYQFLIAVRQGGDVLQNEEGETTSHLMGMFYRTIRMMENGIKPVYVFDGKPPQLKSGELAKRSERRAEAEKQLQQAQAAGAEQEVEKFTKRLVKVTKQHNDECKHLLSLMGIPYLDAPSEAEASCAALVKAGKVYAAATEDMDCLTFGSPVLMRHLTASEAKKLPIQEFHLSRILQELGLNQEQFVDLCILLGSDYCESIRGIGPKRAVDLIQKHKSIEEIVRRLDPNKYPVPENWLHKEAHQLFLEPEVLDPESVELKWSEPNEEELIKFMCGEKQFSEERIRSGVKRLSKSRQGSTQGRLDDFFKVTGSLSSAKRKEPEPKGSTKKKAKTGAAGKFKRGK
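Quantitative HTS format: each compound was titrated, incubated with 10 nM nuclease for 15 min at room temperature, then challenged with flap substrate at 50 nM final. Signal change over 15 min gave concentration–effect curves.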
PI5P4K alpha inh = blocks human PI5P4K alpha kinase activity; PI5P4Kalpha enzyme, ADP-Glo luminescence, 60 min; hits give low values; max response, %; P48426; actives 1.2% (n = 330,000); active = max response of -50% or lower; inconclusive = between -30% and -50%; inactive = -30% or higher; also: value at the top dose of about 77 µM; % is scaled to controls: 0 for no effect and ±100 for the full control effect
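Human PI5P4Kalpha with substrate in 0.038 M HEPES pH 7.4, 0.28 mM EGTA, 0.1% CHAPS, 5% DMSO; reaction started with 5 microM ATP (final), 60 min at room temperature. ADP formed read by ADP-Glo luminescence.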
WRN inhibitor = blocks human WRN helicase; Q14191; actives 0.46% (n = 360,000); Potency, µM (series often up to 114 µM), for the others: at the top dose activity change, negative = inhibition, hits mostly inhibitors; WRN helicase unwinding, fluorescent forked duplex, kinetic; also: potency is read from the fitted curve at half-maximal effect; % is scaled to controls: 0 for no effect and ±100 for the full control effect; nearly all actives have a fitted effect of over 55% in size
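Primary qHTS, 1536-well format. 20 nM WRN + compound, 15 min RT; start with 100 nM forked fluorophore/quencher duplex, 2 mM ATP (final); kinetic read ex 525/em 598 nm.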
USP1 UbRho = validation of human USP1/UAF1 inhibitors | actives 50% (n = 50) | Potency, µM (top dose mostly 56.8 µM), for inactives: top-dose activity change, negative = inhibition, hits mostly inhibitors | shares compounds with VDR inh | AID 540327 | Ub-Rhodamine cleavage, fluorescence kinetic read
VDR confirm = confirmation of human vitamin D receptor inhibitors | shares compounds with VDR inh | VDR-coactivator inhibition assay, qHTS confirmation | Potency, µM, usual class: inhibitors | actives 89% (n = 840); also: potency is read from the fitted curve at half-maximal effect
VDR FP = confirmation of human VDR-coactivator binding inhibitors, fluorescein label; shares compounds with VDR inh; AID 602200; Potency, µM (doses to about 57.1 µM), for the others: top-dose activity change, negative = inhibition, most hits filed as inhibitors; VDR-coactivator binding, fluorescein fluorescence polarization; actives 48% (n = 840); also: potency is read from the fitted curve at half-maximal effect
VDR bla reporter = confirmation of human vitamin D receptor inhibitors in reporter cells; actives 23% (n = 840); VDR beta-lactamase reporter cells, FRET ratio; cells co-treated with VDR agonist LG190178; Potency, µM (highest dose often 46.1 µM), inactives show at the top dose activity change, negative = inhibition, most hits filed as inhibitors; shares compounds with VDR inh; also: potency is read from the fitted curve at half-maximal effect; % is scaled to controls: 0 for no effect and ±100 for the full control effect
VDR viability = cell toxicity, VDR inhibitor hit counter-screen | actives 18% (n = 840) | Potency, µM (highest dose often 48.3 µM), inactives show top-dose activity change, negative = cytotoxicity, hits mostly cytotoxic | shares compounds with VDR inh | cytotoxicity counter-screen, cell viability, qHTS;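 also: potency is read from the fitted curve at half-maximal effect; plate controls were DMSO for no effect and high-concentration cycloheximide for full effect; nearly all actives have a fitted effect of over 75% in size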
The depositor's hits bear a star; ? = inconclusive; nt = no result shown; [ ] = dose if it differs, or a comment. A selection: hits, their analogues and other compounds. The true share with any hit is near 3.7%. Unless noted, calls follow the shape of the dose curve; as a rule, active = well fitted curve in the direction sought with a large enough effect; inconclusive = small, poorly fitted or top-dose-only effect, or another doubt; inactive = no such curve, though single readings can be large; an effect the other way counts as inactive or inconclusive.

SMILES	VDR inh	PLK1 PBD block	TCR act	FEN1 inhibitor	PI5P4K alpha inh	WRN inhibitor	VDR confirm	VDR FP	VDR bla reporter	VDR viability	others
O=C(NCc1cccnc1)/C(=C\c1ccc(-c2cccc(Cl)c2)o1)S(=O)(=O)c1ccccc1	44.7µM*	-29.7%	-1.0%[46.1 µM]	-7.6%	0.5	-8.2%	23.8*	?	6.51µM*	18.4µM*
O=[N+]([O-])c1ccc(S(=O)(=O)c2cccc(C(F)(F)F)c2)nc1	28.2µM*	2.67µM*	0.4%	-6.8%	-1.2	-15.1%	6.7*	?	16.4µM*	?
O=[N+]([O-])c1ccc(Cl)c(S(=O)(=O)/N=C(/Sc2ccc(Br)cc2)c2ccccc2)c1	?	nt	nt	-11.4%	nt	nt	7.08*	5.01µM*	9.6%	7.7%
CS(=O)(=O)c1nc(-c2ccc(F)cc2)cc(C(F)(F)F)n1	7.94µM*	23.8µM*	0.4%	-19.1%	-3.2	-7.7%	18.9*	?	?	?
O=C(NCCCN1CCOCC1)c1ccc(Cl)s1	41.2%	-5.4%	-0.4%	1.1%	nt	-7.2%	nt	nt	nt	nt
O=C(NC1CCCCCC1)C(=S)N1CCOCC1	17.8µM*	5.32µM*	3.8%	-4.1%	-27.9	-27.3%	21.2*	?	-4.4%	21.9%
O=C(Nc1c(C(=O)Nc2ccc(F)cc2)oc2ccccc12)c1cc2ccccc2o1	-9.7%	nt	nt	-14.2%	nt	nt	nt	nt	nt	nt
COc1ccccc1NC(c1cccnc1)c1ccc2cccnc2c1O (stereo unspecified)	50.1µM*	2.99µM*	-5.2%[46.1 µM]	10.1%	?	?	9.47*	?	-12.3%	-6.8%
CCc1ccc2c(c1)/C(=C/C(=O)c1cccs1)C(=O)N2	25.1µM*	?	-1.6%	-12.5%	nt	-19.7%	15*	8.91µM*	?	?
COc1ccc(C2CC(=O)N3C(=C2C#N)SCC3(O)c2ccccc2)cc1 (stereo unspecified)	15.3%	-2.0%	-0.9%	-7.3%	nt	-18.9%	nt	nt	nt	nt
CCOc1ccc(/C=C/C(=O)c2ccc(-c3ccccc3)cc2)cc1	-17.4%	-24.1%	-0.3%[46.1 µM]	6.4%	-2.8	2.3%	nt	nt	nt	nt
O=C(O)c1ccc(Nc2cccc(F)c2)c([N+](=O)[O-])c1	-14.3%	-15.0%	2.5%	-5.5%	-2.8	-8.5%	nt	nt	nt	nt
COc1cc(N[C@@H](C)CCCN)c2ncccc2c1	4.6%	nt	nt	nt	nt	nt	nt	nt	nt	nt	USP1 UbRho=20µM*
O=C(CCS(=O)(=O)c1nc(-c2ccc3c(c2)OCO3)cc(C(F)(F)F)n1)Nc1ccc(F)c(Cl)c1	8.91µM*	nt	nt	-7.6%	nt	nt	7.08*	7.94µM*	23.1µM*	?
COC(=O)c1ccc(NC(=O)CSc2cn(CC(=O)N3CCCCCC3)c3ccccc23)cc1	7.0%	nt	nt	-4.3%	nt	nt	nt	nt	nt	nt
CCCC(C)NC(=O)/C=C/c1cccc([N+](=O)[O-])c1 (stereo unspecified)	17.2%	0.2%	2.0%	-2.3%	8.2	-11.8%	nt	nt	nt	nt
CC(=O)Nc1ccc(SCC(c2ccccc2)N2CCN(C)CCC2=O)cc1 (stereo unspecified)	1.0%	nt	nt	-3.2%	nt	nt	nt	nt	nt	nt
C=C1CCN(C(CC(C)C)C(=O)Nc2nc3ccc(Cl)cc3s2)S(=O)(=O)c2ccccc21 (stereo unspecified)	-4.0%	nt	nt	-4.9%	nt	nt	nt	nt	nt	nt
CC1CCc2c(sc(NC(=O)CCC(=O)O)c2C(=O)NC2CC2)C1 (stereo unspecified)	56.2µM*	5.32µM*	-3.4%	-8.2%	-26.4	1.8%	26.7*	28.2µM*	10.2%	-5.3%
CCOC(=O)N1CCC(NC(=O)c2ccc3c(c2)N(Cc2ccc(Cl)cc2)C(=O)c2ccccc2S3(=O)=O)CC1	2.8%	nt	nt	-3.3%	nt	nt	nt	nt	nt	nt
Cc1ccc(/C=c2\sc3nc(-c4cccnc4)nn3c2=O)cc1	?	-12.7%	17.5%	7.3%	-18.3	?	2.24*	1.12µM*	2.7%	17.8%
Cc1c(CCO)sc[n+]1CCc1ccccc1	nt	nt	nt	-0.9%	nt	nt	nt	nt	nt	nt
CCN(CC)S(=O)(=O)c1cc(NC(=O)c2ccc3c(c2)NC(=O)C(C)S3)ccc1C (stereo unspecified)	79.4µM*	8.44µM*	-5.7%	-1.1%	?	-3.0%[11.6 µM]	21.2*	?	?	?
Cc1ccccc1CS(=O)(=O)c1nnc([C@H](CC(C)C)NC(=O)OC(C)(C)C)o1	20µM*	8.91µM*	0.2%	-12.0%	nt	-33.1%	10.6*	7.08µM*	?	?
COc1ccc(/C=C/C(=O)c2ccccn2)cc1	39.8µM*	-11.7%	nt	5.2%	-17.4	3.6%	33.6*	?	33.8%	-14.4%
CN1CCN(CCCN2c3ccccc3Sc3ccc(C(F)(F)F)cc32)CC1	?	-5.0%	11.5%	-0.9%	22.3	-4.4%	nt	nt	nt	nt	USP1 UbRho=?
Cc1ccccc1S(=O)(=O)N1[C@@H](c2ccccc2)C(C(=O)O)=CC[C@H]1c1ccc(Cl)cc1	?	?	-1.9%	14.3%	-0.4	14.3%	nt	nt	nt	nt
c1ccc2nc3c(nc2c1)CCCC3	6.5%	-5.0%	-6.7%	10.5%	-3.4	2.2%	nt	nt	nt	nt
